Most compounds without a hit are left out; they make up all but 1.4% or so of the library.
bovine MsrA act – bovine MsrA enzyme activators, primary screen, biochemical, absorbance, HTS; Methionine sulfoxide reductase A (Bos taurus); purified bovine MsrA, absorbance read-out; activation, % at 10.6 µM; hit rate 0.3% among 360,000; in the data active means activation above about 7.5%
p-CIP stab down – p/CIP-EGFP fusion destabilizers, primary screen, fluorescence, F442A cells; AID 1984, 2009; decrease of EGFP signal, % at 10 µM; hit rate 0.01% among 290,000; 16 h;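 active means EGFP signal decrease of at least 30% at 10 µM or well 3 SD below plate mean, unless failing retest; inactive means the rest, including hits failing retest or dose response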
MsrA inhibitor – bovine MsrA enzyme inhibitors, primary screen, biochemical, absorbance, HTS; Methionine sulfoxide reductase A (Bos taurus); purified bovine MsrA, absorbance read-out; inhibition, % at 15.5 µM; hit rate 0.75% among 360,000; AID 651718, 2012; in the data active means inhibition above about 4.5%
14-3-3 Bad inh – inhibitors of 14-3-3 zeta/Bad binding, primary screen, biochemical, TR-FRET, bovine 14-3-3 zeta; inhibition, % at 21.7 µM; hit rate 0.71% among 220,000; TR-FRET 14-3-3zeta/Dy647-pBad peptide displacement, 1 h; AID 781, 2007;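 active means inhibition above about 70%, limit read from the data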
Target sequence (P63103 whole entry, looked up): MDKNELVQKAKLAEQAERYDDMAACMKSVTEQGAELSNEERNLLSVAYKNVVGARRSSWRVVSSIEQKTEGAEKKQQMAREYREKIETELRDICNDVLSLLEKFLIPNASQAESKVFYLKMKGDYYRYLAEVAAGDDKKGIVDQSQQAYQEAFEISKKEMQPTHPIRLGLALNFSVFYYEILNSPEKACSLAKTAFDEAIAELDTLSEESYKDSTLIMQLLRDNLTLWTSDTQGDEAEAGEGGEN
Large screens that a line does not name were inactive; [ ] = remark or other dose.

CCN1/C(=C/C=C/c2oc3ccc4ccccc4c3[n+]2CC)Oc2ccc3ccccc3c21	14-3-3 Bad inh 91 (no result: bovine MsrA act, MsrA inhibitor)
Cc1nc(-c2cccc(S(=O)(=O)N3CCCC(C)C3)c2)cs1 (stereo not drawn)	14-3-3 Bad inh 80
Cc1nnc(SC(C)C(=O)N(C)C2CCCCC2)n1N (stereo not drawn)	none (no result: p-CIP stab down, 14-3-3 Bad inh)
CCCCCCCCCCCCCCCC[n+]1ccc(/C=N/O)cc1	14-3-3 Bad inh 99[fluorescence artefact?]
Cc1ccc2cc(C(=O)O)c(C)nc2c1	14-3-3 Bad inh 79
CCN(CC)c1nc(N)c2c(N)nc3c(c2c1C#N)CC(c1ccccc1)O3 (stereo not drawn)	MsrA inhibitor 6.3
COc1ccccc1C(=O)OC(C)CN1CCN(C)CC1 (stereo not drawn)	none (no result: 14-3-3 Bad inh)
CC(=O)NC(=S)Nc1ccc(NC(=S)NC(=O)/C=C/c2ccco2)cc1	none
Cc1ccc(NC(=O)CN2C(=O)S/C(=C\c3ccc(-c4cccc(C(=O)O)c4C)o3)C2=O)cc1C	14-3-3 Bad inh 87
Cc1cccc(N/C=C/C(=O)c2ccc(Cl)cc2)c1	none (no result: 14-3-3 Bad inh)
CCOC(=O)c1nn(-c2ccc(F)cc2)c(=O)cc1OCC(=O)Nc1ccc(F)c(F)c1	none (no result: p-CIP stab down, 14-3-3 Bad inh)
CCn1nc(C)c(NC(=O)/C=C/c2ccc(OC)c(COc3ccc(Cl)cc3Br)c2)c1C	14-3-3 Bad inh 77
CC1C/C(=C\c2cccnc2)C(=O)/C(=C/c2cccnc2)C1 (stereo not drawn)	MsrA inhibitor 5.2
N#Cc1ccc(C(=O)NCC2CCN(C(=O)C(=O)c3cccs3)CC2)cc1	none (no result: bovine MsrA act, p-CIP stab down, 14-3-3 Bad inh)
CC(C)c1[nH]nc2c1C(c1ccc(F)cc1)NC2=O (stereo not drawn)	none (no result: bovine MsrA act, p-CIP stab down, 14-3-3 Bad inh)
CCc1ccc(CN2CCN(S(=O)(=O)Cc3ccccc3)CC2)cc1	14-3-3 Bad inh 79
COc1ccc2cc3c(N)nn(C(=O)c4ccc(Cl)c([N+](=O)[O-])c4)c3nc2c1	14-3-3 Bad inh 74[fluorescence artefact?]
CCOC(=O)C(CC1=CS(=O)(=O)c2ccc(Cl)cc21)(NC(C)=O)C(=O)OCC	none (no result: p-CIP stab down, 14-3-3 Bad inh)
Fc1cnc(N2CCOCC2)nc1N1CCOCC1	none
CCOc1ccc(NC(=O)c2ccc(F)c(S(=O)(=O)N3CCN(c4ccccn4)CC3)c2)cc1	14-3-3 Bad inh 75
COc1cccc(/C=C/C(=O)Nc2ccc3[nH]c(=O)[nH]c3c2)c1	none
COc1cccc(OC)c1OCCCCN1CCCC1	14-3-3 Bad inh 74
O=C(NC(NC(=S)Nc1ccccc1C(=O)O)C(Cl)(Cl)Cl)c1cccc([N+](=O)[O-])c1 (stereo not drawn)	14-3-3 Bad inh 73
Cn1cc(CC(=O)Nc2ccc(Oc3cccnc3)cc2)c2ccccc21	none (no result: bovine MsrA act, p-CIP stab down, 14-3-3 Bad inh)
C=CC(=O)N1C/C(=C/c2ccc(F)cc2)C(=O)/C(=C\c2ccc(F)cc2)C1	MsrA inhibitor 5.1 (no result: p-CIP stab down, 14-3-3 Bad inh)
CCN(CC)c1ccc(/C=N/NC(=O)c2ccco2)c(O)c1	none
CCCCn1nnnc1C(c1cc2ccccc2o1)N1CCN(C/C=C/c2ccccc2)CC1 (stereo not drawn)	none (no result: p-CIP stab down, 14-3-3 Bad inh)
CCCCCCCCOC(=O)c1c(CSC(=N)N)n(C)c2cc(Br)c(OC(C)=O)cc12	14-3-3 Bad inh 85
CCCCNCCOCCSc1ccc(Cl)cc1	none
O=C(CC1CCCC1)N[C@H](C(=O)N1CCC[C@H]1C(=O)NCc1ccccc1)c1ccccc1	none (no result: bovine MsrA act, p-CIP stab down, 14-3-3 Bad inh)
CSc1nc(-c2ccco2)nn1S(=O)(=O)c1ccc(C)cc1	none
COc1ccc(C2CC(=O)C(c3ccccc3C)=CN2Cc2ccccc2)cc1 (stereo not drawn)	none (no result: bovine MsrA act, p-CIP stab down, 14-3-3 Bad inh)
CN1CCc2nc3sc(C(=O)C45CC6CC(CC(C6)C4)C5)c(N)c3cc2C1	14-3-3 Bad inh 81[fluorescence artefact?]
FC(F)c1nc2ccccc2[nH]1	none
C[C@H]1[C@@H]2C[C@@]3(O[C@H](c4ccc(C(F)(F)F)cc4)N=C3C[C@@H]1c1ccccc1)N(Cc1ccncc1)C2=O	none (no result: bovine MsrA act, p-CIP stab down, 14-3-3 Bad inh)
CCOC(=O)N1CCC(N2CCN(S(=O)(=O)c3ccc4ccccc4c3)CC2)CC1	14-3-3 Bad inh 70
CCCCCCCCCCCCCCCC[n+]1ccc(C(N)=O)cc1	14-3-3 Bad inh 79[fluorescence artefact?]
Cc1ccc2nc(C)cc(Nc3ccc([N+](=O)[O-])cc3)c2c1	14-3-3 Bad inh 77
COc1ccc(N2CCN(C(=O)c3ccc4c(c3)CC(c3ccccc3)OC4=O)CC2)cc1 (stereo not drawn)	none (no result: p-CIP stab down, 14-3-3 Bad inh)
Cc1cc(C)c(O)c(C(=O)CC2CC(=O)NC(=O)C2)c1	none (no result: bovine MsrA act, p-CIP stab down, 14-3-3 Bad inh)
Cc1nc2c(C)cccc2cc1C(=O)N/N=C/c1ccc(C(=O)O)cc1	14-3-3 Bad inh 87
COc1ccc(CCN2CC(=O)N3CCc4ccc(N5CCOCC5)cc4C3CC2=O)cc1OC (stereo not drawn)	none (no result: bovine MsrA act, p-CIP stab down, 14-3-3 Bad inh)
COC(=O)C1=C(C)N(C)C(=NCC2CC2)NC1c1ccc(F)cc1 (stereo not drawn)	none (no result: bovine MsrA act, p-CIP stab down, 14-3-3 Bad inh)
CCOC(=O)c1c(CSC(=N)N)n(-c2ccc(Br)cc2)c2cc(Br)c(OC(C)=O)cc12	14-3-3 Bad inh 96[fluorescence artefact?]
COc1ccccc1C1/C(=C(/O)c2ccccc2)C(=O)C(=O)N1CCO (stereo not drawn)	none
O=C(CSC1CCc2ccccc21)NNC(=O)Nc1ccc(Cl)cc1 (stereo not drawn)	none (no result: bovine MsrA act, p-CIP stab down, 14-3-3 Bad inh)
O=C(NC(=S)Nc1ccc2oc(-c3cccnc3)nc2c1)c1cccc(Cl)c1	14-3-3 Bad inh 81
C[C@@H]1ON(C)[C@H]2C[C@H]3c4[nH]c5c(-c6cccc(Cl)c6)cccc5c4CCN3C(=O)[C@@H]12	none (no result: bovine MsrA act, p-CIP stab down, 14-3-3 Bad inh)
CCN(CC)CCOc1ccc(/C(=C(/Cl)c2ccccc2)c2ccccc2)cc1	14-3-3 Bad inh 78
CCN(C(=O)C1CCCCC1)c1nnc(-c2cccnc2)s1	14-3-3 Bad inh 77
C/C(=N\NS(=O)(=O)c1ccc([N+](=O)[O-])cc1)c1ccc(NC(=O)c2ccco2)cc1	MsrA inhibitor 4.6
COc1cc(CN2CCC(C(=O)NC3CCCC3)CC2)ccc1O	14-3-3 Bad inh 77
N#Cc1ccc(OCCCN2CCC(C(O)(C3=CCCC3)c3ccccc3)CC2)cc1 (stereo not drawn)	none (no result: bovine MsrA act, p-CIP stab down, 14-3-3 Bad inh)
CCN(c1ccc(OC)cc1)S(=O)(=O)c1cc(-c2cc(C)no2)ccc1C(C)C	none (no result: 14-3-3 Bad inh)
Cc1ccc(C(=O)NC(=O)OCCn2c(C)cnc2[N+](=O)[O-])cc1	14-3-3 Bad inh 74
CCOc1ccccc1NC=C1C(=O)OC(C)(C)OC1=O	none
COC(=O)C1=C(C)N(C)C(=NCC2CC2)NC1CCc1ccccc1 (stereo not drawn)	none (no result: bovine MsrA act, p-CIP stab down, 14-3-3 Bad inh)
O=C(O)CC1S/C(=N\N=C/c2ccccc2)N(c2ccc(O)cc2)C1=O (stereo not drawn)	none
COC(=O)C1c2ccccc2-c2ccccc21	14-3-3 Bad inh 78
O=c1ncn(-c2cccc(Cl)c2)c2ccccc12	none (no result: p-CIP stab down, 14-3-3 Bad inh)

High-throughput results (PubChem BioAssay)
